Screens from PubChem.
Bst PK mod: modulators of Bacillus stearothermophilus pyruvate kinase; purified pyruvate kinase, luminescence ATP production; ribose 5-phosphate activator present at AC10; Potency, µM; hit rate 1.2% among 51,000; AID 361; in the data active = potency below about 11 µM; inconclusive = mostly about 12 µM to 25 µM;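 the screen sought inhibitors and activators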;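 also: scaled between full activation by ribose 5 phosphate and full inhibition by luteolin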
GBA activity: modulators of human glucocerebrosidase | P04062 | purified enzyme, resorufin glucoside fluorescence (screen aimed at inhibitors), 20 min | Potency, µM | hit rate 1.1% among 48,000 | AID 360; in the data active = potency below about 15 µM; inconclusive = mostly about 16 µM to 33 µM;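 also: the screen sought inhibitors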
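Compounds titrated against 0.2 nM normal enzyme, 30 uM resorufin beta-D-glucopyranoside substrate, citrate/phosphate buffer with taurocholate and tween-20, pH 5.9. Reaction ran 20 min at room temperature; fluorescence (Ex 548/Em 600) gave AC50.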
FLuc inh: inhibitors of firefly luciferase | Potency, µM (highest dose often 57.1 µM), without a hit: at the highest dose activity change, negative = inhibition, actives largely listed as inhibitors | hit rate 2.2% among 72,000 | purified firefly luciferase, luminescence, 8 min | P08659; also: % is scaled to controls: 0 for no effect and ±100 for the full control effect; nearly all actives have a fitted effect of over 40% in size
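Titration-based qHTS; buffer 50 mM imidazole pH 7.2, 50 mM KCl, 7 mM MgCl2, 10 uM ATP, 0.01% Tween 20, 0.05% BSA; luciferase/luciferin detector mix added after compound; 8 min, ambient; luminescence.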
Casp7 inh: caspase-7 (human) inhibition, allosteric or competitive. P55210. recombinant caspase-7, Ac-DEVD-AFC fluorescence rate. Potency, µM (top dose mostly 57.5 µM), inactives show at the top dose activity change, negative = inhibition, hits mostly inhibitors. hit rate 0.02% among 75,000. AID 889; active = well fitted inhibition curve with a large enough effect in the main read-out, with a control signal flat, not every such curve was filed as active; inconclusive = small, poorly fitted or top-dose-only effect, or a change in a side signal; also: % of control where 0% means no effect
Caspase-1 inhib: caspase-1 (human) inhibition, allosteric or competitive. P29466. Caspase-1 enzyme, Ac-WEHD-AFC fluorogenic rate. Potency, µM (series often up to 57.5 µM), inactives show top-dose activity change, negative = inhibition, most hits filed as inhibitors. hit rate 0.03% among 75,000;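 also: plate controls were vehicle for no effect and no substrate for full effect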
Starred values were filed as active, the others as inactive; i = inactive; ? = inconclusive; · = no result given; [ ] = remark or other dose. Sampled rows, rich in hits. Any-hit rate of the full collection: about 3.1%. Unless noted, calls follow the shape of the dose curve; as a rule, active = well fitted inhibition curve with a large enough effect; inconclusive = small, poorly fitted or top-dose-only effect; inactive = flat fitted curve, though single readings scatter. Potency is read from the fitted curve at half-maximal effect.

SMILES	Bst PK mod	GBA activity	FLuc inh	Casp7 inh	Caspase-1 inhib
CC(C)(CCc1nc2ccccc2[nH]1)C(=O)O	·	·	-0.3%[11.4 µM]	0.6%[11.5 µM]	1.4%[11.5 µM]
CC(C)(C)N1C(=O)c2ccc(C(=O)Nc3nccs3)cc2C1=O	·	·	5.01µM*	-0.6%	1.3%
Cc1ccc(S(=O)(=O)Nc2cc(C(=O)NCCN3CCCC3)ccc2N2CCCCC2)cc1	?	10.3*	2.3%	-0.5%	-1.3%
O=C(N[C@@]1(C(=O)O)C[C@@H]1c1ccccc1)c1ccccc1	·	·	3.0%[11.4 µM]	1.3%[11.5 µM]	-2.5%[11.5 µM]
Clc1ccc(-c2nn3cnnc3s2)c(Cl)c1	10.3*	>76.9	-3.9%	-0.5%	2.0%
COCC(=O)Nc1ccc(N(C)C)cc1	>57	>76.9	-1.6%	2.9%	0.1%
CC(=O)N1CCN(c2ccc(NC(=O)c3ccccc3Br)cc2Cl)CC1	>57	0.332*	-5.3%	-1.5%	-1.3%
COc1cccc(CNc2ncc(Br)cc2Br)c1O	>25.6	·	-12.2%[25.5 µM]	·	·
O=C(NCC1CCCO1)c1cc(-c2ccccc2)on1 (centres undefined)	>57	>76.9	-0.3%	-1.1%	0.4%
CC(C)c1ccc(NC(=O)c2cccnc2)cc1	·	·	15.8µM*	-0.1%	-0.5%
Cc1ccc(S(=O)(=O)O[C@@H]2[C@H]([C@@H]3COC(C)(C)O3)O[C@H]3OC(C)(C)O[C@@H]32)cc1	·	·	2.6%[11.4 µM]	-4.1%[11.5 µM]	1.0%[11.5 µM]
c1cc(-c2nc3ccccc3o2)nc(-c2nc3ccccc3o2)c1	>57	>76.9	1.9%	-0.5%	3.7%
Cc1cc(C(=O)COc2cccc(-n3cnnn3)c2)c(C)n1-c1ccccc1	·	>76.9	12.6µM*	-3.1%	-2.1%
Cn1c(=O)n2n(c1=O)[C@H]1[C@H](O)[C@H]3O[C@@H]3/C(=N/OC[C@@H](O)COCc3ccco3)[C@@H]1CC2	·	·	0.4%[11.4 µM]	0.3%[11.5 µM]	-2.0%[11.5 µM]
N=C1Sc2ccccc2C2=NCCCN12	·	·	3.16µM*	0.0%	0.7%
CN1[C@H]2CC(OC(=O)[C@H](CO)c3ccccc3)C[C@H]1[C@H]1O[C@H]12 (some centres undefined)	·	·	·	0.7%	-0.2%
O=C(c1ccccc1)c1nnc(-c2ccccc2F)o1	8.49*	>76.9	3.98µM*	-0.8%	-0.7%
COc1cc(/C=C\C(=O)N2CCCCC2=O)cc(OC)c1OC	·	·	1.3%[11.4 µM]	·	·
CN(C)c1cccc(-c2nnc(SCCCC#N)o2)c1	i	>76.9	15.8µM*	-2.7%	0.3%
COc1ccc(NC(=O)Nc2nnc(N3CCCCC3C)s2)cc1OC (centres undefined)	·	·	15.8µM*	1.5%	-5.0%
O=C(Nc1ccccc1)c1ccccc1O	·	·	20µM*	-2.1%	-8.5%
Nc1nonc1-c1noc(COc2ccccc2Cl)n1	·	>76.9	12.6µM*	-0.5%	0.1%
COc1ccc(N/C=C(\C#N)c2nc3ccccc3n2C)c(OC)c1	10.2*	·	3.98µM*	·	·
c1ccc(-c2cccc(-c3ccccn3)n2)nc1	>11.4	>76.9	-5.2%	1.4%	-0.1%
CCS(=O)(=O)Nc1ccc(-c2nnc(SCC(=O)c3cccc(OC)c3)o2)cc1	>57	10.7*	2.0%	-5.4%	-5.4%
SMILES	Bst PK mod	GBA activity	FLuc inh	Casp7 inh	Caspase-1 inhib
Cn1c(=O)[nH]c(=O)c2c1nc(SCCN1CCOCC1)n2Cc1ccccc1	>57	8.99*	2.2%	-2.4%[0.00368 µM]	0.5%
c1ccc2c(N3CCCC3)nc(-c3ccncc3)nc2c1	i	>76.9	1.4%	-0.9%	-1.4%
COc1cc2ccccc2cc1C(=O)Nc1ccc(N2CCN(C)CC2)cc1	11.2*	>76.9	10µM*	-1.2%	-3.3%
COc1cc(SC)ccc1C(=O)Nc1ccon1	?	>76.9	25.1µM*	-1.1%	-1.4%
Nc1ccc(S(=O)(=O)NCc2nccs2)cc1	·	·	3.8%[11.4 µM]	0.6%[11.5 µM]	-0.9%[11.5 µM]
C[C@@H]1C(=O)O[C@@H]2C[C@@]34[C@H]5C[C@@H](C(C)(C)C)[C@@]36[C@@H](OC(=O)[C@@H]6O)O[C@]4(C(=O)O5)[C@@]12O	·	·	1.2%[11.4 µM]	·	·
COc1cccc(CNc2ccc3c(c2)ncn3C(C)C)c1OC	·	·	12.6µM*	3.9%	-0.1%
CCCn1cnc2cc(NCc3ccccn3)ccc21	·	·	15.8µM*	-0.3%	0.7%
Cc1ccc(NC(=O)c2ccccc2O)cc1	6.35*	>76.9	5.01µM*	-1.1%	-0.1%
O=C(O)c1ccccc1C(=O)Nc1cc2c(cc1Br)-c1ccccc1C2=O	·	·	0.3%[11.4 µM]	-3.6%[11.5 µM]	0.7%[11.5 µM]
CCn1cnc2sc(-c3ccccc3)cc2c1=O	?	>76.9	12.6µM*	0.0%	-1.2%
O=S(=O)(c1cccc2cccnc12)N1CCc2ccccc21	1.44*	>76.9	2.4%	-4.3%	-4.8%
COc1ccc2nc(NCN3C(=O)c4ccccc4C3=O)sc2c1	·	·	2.0%[11.4 µM]	3.1%[11.5 µM]	-9.5%[11.5 µM]
O=C(Nc1ccccn1)c1ccc2ccccc2n1	9*	·	3.16µM*	-2.6%	-1.4%
C[C@H](Oc1ccc(Oc2cnc3ccc(Cl)cc3n2)cc1)C(=O)O	·	·	0.7%[11.4 µM]	0.2%[11.5 µM]	3.5%[11.5 µM]
CC(C)(C)n1ncc2c(=O)n(CC(=O)NCc3ccc(F)cc3)cnc21	·	>76.9	20µM*	-1.0%	0.5%
Cc1cccc(OCc2nc(-c3nonc3N)no2)c1C	>57	>76.9	-2.2%	-3.6%	-2.4%
CN1CCN(c2ncc3nc(-c4cc(F)cc(F)c4)c(=O)n(CCC#N)c3n2)CC1	·	·	-0.5%[11.4 µM]	?	·
COc1ccc2[nH]c3nc(SC(C)C)nnc3c2c1	4.49*	>76.9	1.58µM*	-2.3%	-1.4%
O=C(Nc1ccc(N2CCCCC2)c(Cl)c1)c1ncn[nH]1	·	>76.9	10µM*	2.9%	2.1%
O=C(O)CCCC[C@@H]1SC[C@H]2NC(=O)N[C@H]12	·	·	2.0%[11.4 µM]	·	·
COc1ccc(-c2cc(C(=O)NCCN3CCOCC3)c3ccccc3n2)c(OC)c1	·	·	0.0%	-2.9%	-1.2%
CN(N=O)c1ccc(/C=C\c2ccnc3ccccc23)cc1	·	·	3.0%[11.4 µM]	-0.5%[11.5 µM]	0.2%[11.5 µM]
CC(C)(C)n1ncc2c(=O)n(CC(=O)NCc3ccco3)cnc21	>57	>76.9	-10.2%	-1.3%	-1.1%
Nc1ccc2oc(-c3ccccc3Cl)nc2c1	3*	·	3.16µM*	·	·
SMILES	Bst PK mod	GBA activity	FLuc inh	Casp7 inh	Caspase-1 inhib
O=C(Nc1ccc2c(c1)Cc1ccccc1-2)[C@@H]1[C@H](C(=O)O)[C@]2(Cl)C(Cl)=C(Cl)[C@@]1(Cl)C2(Cl)Cl	·	·	1.9%[11.4 µM]	-4.4%[11.5 µM]	0.8%[11.5 µM]
CCCC1C(c2ccco2)NC(c2ccco2)CC1(C)O (centres undefined)	?	>76.9	12.6µM*	-0.8%	-1.9%
CN[C@]1(C)[C@@H]2CC[C@@H](C2)C1(C)C	·	·	0.2%	-1.3%	4.8%
CCCC=O	·	·	·	0.3%	0.1%
CCCn1c(=N)n(CC(=O)C(C)(C)C)c2ccccc21	>57	4.39*	3.7%	1.4%	-0.5%
Cn1c(=O)c2cc(S(=O)(=O)N3CCOCC3)ccc2n(C)c1=O	>57	>76.9	3.0%	1.7%	0.2%
